Experimental data reported in PubChem BioAssay AID720504 (National Center for Advancing Translational Sciences (NCATS), 2013).
Hit rate of the full screen: of about 360,000 compounds, about 10,000 (2.8%) were called active. About 4% were inconclusive and are not listed. Calls follow the shape of the dose curve; as a rule, active = well fitted inhibition curve with a large enough effect; inconclusive = small, poorly fitted or top-dose-only effect; inactive = flat fitted curve, though single readings scatter. The sample as a whole holds a higher share of actives than the screen did.

Each compound was assayed against Serine/threonine-protein kinase PLK1 (Homo sapiens) (UniProt P53350) (assay: qHTS for Inhibitors of PLK1-PDB (polo-like kinase 1 - polo-box domain): Primary Screen). Conditions: Plk1 PBD binding of FITC phosphopeptide, fluorescence polarization.
Chain of Serine/threonine-protein kinase PLK1 (Homo sapiens) (P53350 whole entry, looked up, the tested form may be a part): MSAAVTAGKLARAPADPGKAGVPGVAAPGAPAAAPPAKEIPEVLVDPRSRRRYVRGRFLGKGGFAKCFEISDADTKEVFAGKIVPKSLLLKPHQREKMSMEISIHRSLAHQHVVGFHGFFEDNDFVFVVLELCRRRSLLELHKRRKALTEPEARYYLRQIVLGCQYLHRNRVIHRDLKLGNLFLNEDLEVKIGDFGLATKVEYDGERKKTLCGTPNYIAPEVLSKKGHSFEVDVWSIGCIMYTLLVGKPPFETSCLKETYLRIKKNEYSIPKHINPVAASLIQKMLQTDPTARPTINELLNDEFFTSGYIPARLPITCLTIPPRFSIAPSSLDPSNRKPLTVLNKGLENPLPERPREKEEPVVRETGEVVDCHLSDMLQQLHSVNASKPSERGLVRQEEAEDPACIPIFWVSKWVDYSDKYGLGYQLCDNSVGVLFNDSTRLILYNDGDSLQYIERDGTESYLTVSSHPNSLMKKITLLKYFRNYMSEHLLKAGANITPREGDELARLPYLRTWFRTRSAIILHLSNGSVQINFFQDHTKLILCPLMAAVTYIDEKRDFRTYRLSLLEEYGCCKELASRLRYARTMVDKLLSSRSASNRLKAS
% is scaled to controls: 0 for no effect and ±100 for the full control effect; potency is read from the fitted curve at half-maximal effect.
Also: nearly all actives have a fitted effect of over 65% in size.
For max response, negative = inhibition in this document: series mostly up to about 57 µM.

| SMILES | max response, negative = inhibition | Potency |
| --- | --- | --- |
| CC(=O)Nc1cccc(-c2ccnc3c2CC(C)(C(=O)NCc2ccco2)O3)c1 (stereo not drawn) | -8.18% (inactive) | – |
| CCOc1cc(C(=O)OCC(=O)Nc2cccc(C)c2)ccc1OCC(=O)N1CCOCC1 | -7.2% (inactive) | – |
| CCc1ccc(/C=N/NC(=O)c2ccc(OC3CCCC3)cc2)s1 | – | 11.9 µM (active) |
| CCCNC(=O)C1(C)CCN(Cc2ccc(Cl)c(Cl)c2)C1 (stereo not drawn) | -1.65% (inactive) | – |
| COC(=O)[C@@]12C[C@@H](CC(=O)N3CCCCC3)C(=O)N(Cc3ccc4c(c3)OCO4)C1=CCC(C)(C)C2 | 2.15% (inactive) | – |
| Nc1ncnc2c1ncn2[C@@H]1O[C@H](C(=O)N2CCSC2)[C@@H](O)[C@H]1O | -1.36% (inactive) | – |
| CCc1nc2ccc(C(=O)Nc3cc(-c4ccccc4)ccc3OC)cn2c1N(CC)CC(=O)N(C)C | -4.06% (inactive) | – |
| c1ccc(CSc2nnc(-c3ccco3)c(-c3ccco3)n2)cc1 | – | 11.2 µM (active) |
| CC(=O)N1CC[n+]2c(-c3ccc([N+](=O)[O-])cc3)csc21 | – | 9.47 µM (active) |
| CC(Sc1nnnn1C)C(=O)NC(=O)NC1CCCCC1 (stereo not drawn) | -1.5% (inactive) | – |
| CC1(C(=O)NS(=O)(=O)c2ccc3ccccc3c2)CCN1C(=O)C1(c2ccc(Cl)cc2)CCC1 (stereo not drawn) | – | 42.3 µM (active) |
| C[C@H]1CN([C@@H](C)CO)C(=O)CCCn2nncc2CO[C@@H]1CN(C)S(=O)(=O)c1cccc(C#N)c1 | -7.11% (inactive) | – |
| COc1cccc2sc(N(CCCN(C)C)C(=O)CCS(=O)(=O)c3ccccc3)nc12 | – | 10.6 µM (active) |
| O=C1Nc2ccccc2-n2nnnc2C1N1CCN(c2cccc(C(F)(F)F)n2)CC1 (stereo not drawn) | -6.8% (inactive) | – |
| O=C(CC1SC(=Nc2ccccc2)N(Cc2ccccn2)C1=O)Nc1cccc(Cl)c1 (stereo not drawn) | – | 29.9 µM (active) |
| Cc1ccc(C(=O)N2CCCC2)c(F)c1F | – | 21.2 µM (active) |
| C[C@@H]1Cn2cnc(C(=O)Nc3ccc(CNC(=O)OC(C)(C)C)cc3)c2C(=O)N1 | -11.4% (inactive) | – |
| COc1ccc2[nH]c(=S)cc(C)c2c1 | – | 4.74 µM (active) |
| CC(=O)Nc1cc(-c2cccc(CO)c2)cn2c(-c3cccc(C(F)(F)F)c3)cnc12 | -14.2% (inactive) | – |
| CS(=O)(=O)c1ccc2c(c1)SC1=NC(=O)/C(=C/c3ccco3)C(=N)N12 | -3.25% (inactive) | – |
| Cc1ccccc1NC(=O)c1cc(S(=O)(=O)Nc2cccc(C(=O)O)c2)ccc1Cl | 4.03% (inactive) | – |
| COc1cccc(OC)c1C(=O)N1CCN(Cc2ccccc2F)CC1 | -14.6% (inactive) | – |

| SMILES | max response, negative = inhibition | Potency |
| --- | --- | --- |
| COc1ccc(C(O)C(O)(C(=O)OC(C)C)c2ccc(C)cc2)cc1 (stereo not drawn) | -13.4% (inactive) | – |
| OCCN1CCN(c2ncnc3c2ncn3[C@H]2CN(Cc3ccco3)C[C@@H](CO)O2)CC1 | -11.1% (inactive) | – |
| COc1ccc(N)c(C)c1 | -0.841% (inactive) | – |
| CCOC(=O)C1(C)CCCN(C(=O)c2ccc(N(C)C)cc2)C1 (stereo not drawn) | -5.89% (inactive) | – |
| CCN(Cc1ccncc1)C(=S)Nc1ccccc1C | -0.726% (inactive) | – |
| CN=C1SC(CC(=O)Nc2ccc(C(=O)O)cc2)C(=O)N1C (stereo not drawn) | -12.2% (inactive) | – |
| C[C@@H]1CN([C@@H](C)CO)C(=O)c2c(c3ccccc3n2C)-c2ccccc2CO[C@H]1CN(C)C(=O)C1CC1 | -5.93% (inactive) | – |
| Cc1ccc(SCc2cc(=O)[nH]c(N3CCCCC3)n2)cc1 | -8.91% (inactive) | – |
| COc1cc(C(=S)NCc2ccccc2)cc(Br)c1O | – | 4.23 µM (active) |
| O=S(=O)(NC1CC1)c1ccc(Cl)cc1 | -11.6% (inactive) | – |
| CCCSc1nc2c(c(=O)n(C)c(=O)n2C)n1Cc1ccc(C)cc1 | -10.2% (inactive) | – |
| CC(C)C[C@H]1CN([C@@H](Cc2ccccc2)CN2CCC[C@@H]2CN2C(=O)C(=O)NC[C@@H]2Cc2ccc(O)cc2)C(=O)C(=O)N1CCc1ccccc1 | 0.344% (inactive) | – |
| CCCCCCC(O)(CCN1CCCCC1)c1ccccc1 (stereo not drawn) | – | 29.9 µM (active) |
| CCC(C(=O)NCc1ccc(OC)cc1)n1nc(C)n2c(cc3occc32)c1=O (stereo not drawn) | -1.71% (inactive) | – |
| CCNC(=O)C1CCCN(C(=O)c2cc(F)ccc2C)CC1 (stereo not drawn) | -1.52% (inactive) | – |
| CC(C)(C)c1ccc(C(CC(=O)O)NS(=O)(=O)Cc2ccccc2)cc1 (stereo not drawn) | -2.95% (inactive) | – |
| O=C(Nc1ccc(Cl)c(C(F)(F)F)c1)C1Cc2c(-c3ccccc3Oc3ccccc3)ccnc2O1 (stereo not drawn) | -6% (inactive) | – |
| O=C(NCc1ccccc1)C1c2ccccc2OCC(=O)N1C1CC1 (stereo not drawn) | 2.78% (inactive) | – |
| CC(C)c1ccc(-c2nn[nH]n2)cc1 | -8.56% (inactive) | – |
| COC(=O)C[C@H]1C[C@@H]2c3cc(NC(=O)Nc4ccccc4)ccc3O[C@@H]2[C@@H](CO)O1 | 0.628% (inactive) | – |
| O=C(Nc1ccncc1)Nc1ccc(F)cc1 | 2.49% (inactive) | – |
| O=C(Nc1ccc(N2CCCCC2)cc1)c1cc(S(=O)(=O)N2CCOCC2)ccc1F | 1.97% (inactive) | – |

| SMILES | max response, negative = inhibition | Potency |
| --- | --- | --- |
| COc1cccc(-c2nc3nc(C)cc(C)n3c2NC2CCCCC2)c1 | -13.3% (inactive) | – |
| CCOC(=O)C(C)n1cnc2c(nnn2-c2cccc(OC)c2)c1=O (stereo not drawn) | 1.99% (inactive) | – |
| COc1ccc(OC)c(S(=O)(=O)n2c([N+](=O)[O-])cnc2C)c1 | -9.42% (inactive) | – |
| Cc1cccc(C)c1NC(=O)COC(=O)c1c(C)nn(-c2ccccc2)c1C | 2.85% (inactive) | – |
| C=CCOc1ccc(/C=C2/C(=O)ON=C2C)cc1OCC | – | 1.89 µM (active) |
| O=C(O)c1ccccc1-c1ccccc1C(=O)NCc1cccnc1 | -5.72% (inactive) | – |
| CCCCc1c(-c2ccc(Cl)cc2)ncn1CCc1ccccc1OC | 5.05% (inactive) | – |
| C[C@@H]1CN([C@H](C)CO)C(=O)c2cc(Br)cnc2O[C@@H]1CN(C)Cc1cncnc1 | -13.8% (inactive) | – |
| C=C1c2c(Cl)ccc(O)c2C(O)=C2C(=O)[C@]3(O)C(O)=C(C(N)=O)C(=O)[C@@H](N(C)C)[C@@H]3[C@@H](O)C12 (stereo partly drawn) | – | 23.8 µM (active) |
| Cc1ccc(CC2(C)C(=O)Nc3ccc(OC(F)(F)F)cc32)cc1 (stereo not drawn) | 0.395% (inactive) | – |
| C=CCn1c2c(c3ccccc31)CCC2 | -9.68% (inactive) | – |
| CCN(CC)S(=O)(=O)c1cccc(-c2n[nH]c(=S)n2/N=C/c2ccc(C(=O)OC)cc2)c1 | – | 10.6 µM (active) |
| Cc1ccc(Cl)c(OCC(=O)N2CCc3ccccc3C2)c1 | -3.49% (inactive) | – |
| Cc1nnc(Sc2nc3c(c(=O)[nH]c(=O)n3C)n2Cc2ccccc2)s1 | 0.479% (inactive) | – |
| CCN(CC)S(=O)(=O)c1cccc(NC(=O)c2ccc(S(=O)(=O)N3CCCC3)cc2)c1 | 2.45% (inactive) | – |
| CCN(CC)c1ncnc2c1ncn2[C@H]1CN(Cc2cccs2)C[C@@H](CO)O1 | 2.82% (inactive) | – |
| CC(C)Nc1ncnc2c1ncn2[C@H]1CN(Cc2ccncc2)C[C@@H](CO)O1 | 0.157% (inactive) | – |
| COc1ccccc1C(=O)Nc1ccc(C)c(S(=O)(=O)N2CCCCC2)c1 | -5.05% (inactive) | – |
| CCCCCCN1CCN(C2CN(Cc3cn(CCCCCC)nn3)S(=O)(=O)C2)CC1 (stereo not drawn) | 6.53% (inactive) | – |
| O=C(Cn1cnc2c(OCc3ccccc3)ncnc21)NCCCn1ccnc1 | -12.9% (inactive) | – |
| CC1CCN(c2ccc3c(c2)S(=O)(=O)c2cc(C(=O)O)ccc2C3=O)CC1 | 2.83% (inactive) | – |
| CCc1nnc(NC(=O)C2CC(=O)N(c3ccc4c(c3)OCCO4)C2)s1 (stereo not drawn) | – | 13.4 µM (active) |

| SMILES | max response, negative = inhibition | Potency |
| --- | --- | --- |
| COc1cc(/C=C2/C(=O)ON=C2C)ccc1OCc1cccc(F)c1 | – | 1.06 µM (active) |
| O=C(COC(=O)Cc1ccc(Cl)cc1Cl)NCc1ccco1 | -7.73% (inactive) | – |
| CC1(C(=O)NS(=O)(=O)c2ccccc2)CCN1C(=O)Cc1ccc(-c2ccccc2)cc1 (stereo not drawn) | -4.54% (inactive) | – |
| COC(=O)CCC(=O)N1CCCC(CO)(Cc2ccccc2)C1 (stereo not drawn) | – | 21.2 µM (active) |
| C#CCN(C[C@H]1[C@H](OC(=O)NC2CCCC2)[C@H](OC(=O)NC2CCCC2)C[C@H]2C(=O)N(c3ccccc3)C(=O)[C@@H]12)S(=O)(=O)c1ccc(C)cc1 | -0.644% (inactive) | – |
| CCOc1ccccc1NC(=S)C(=C([O-])c1ccc2c(c1)OCCO2)[n+]1ccc(CC)cc1 | – | 26.7 µM (active) |
| COc1ccc(NC(=O)CN(C)C(=O)c2cc(C)oc2C)cc1 | 1.78% (inactive) | – |
| COc1ccc(C(CNC(=O)CSc2ccccc2)N2CCOCC2)cc1 (stereo not drawn) | -29.4% (inactive) | – |
| CCCCCc1c(-c2ccc(OC)c(OC)c2)ncn1CCc1ccccc1OC | -4.35% (inactive) | – |
| COc1ccc(NC(=O)C2(C)Cc3c(-c4cccc(NC(C)=O)c4)ccnc3O2)cc1OC (stereo not drawn) | -12.3% (inactive) | – |
| COc1cc2ccc(C(C)=O)c(O)c2cc1OC | -1.98% (inactive) | – |
| CC1(C(=O)NS(=O)(=O)Cc2cccc(Cl)c2)CCN1C(=O)Cc1ccccc1 (stereo not drawn) | 0.171% (inactive) | – |
| COc1ccc(C2C(C#N)=C(/N=C/N3CCOCC3)OC3=C2C(=O)CC(C)(C)C3)cc1OC (stereo not drawn) | -6.22% (inactive) | – |
| COc1cccc(N2CCN(c3ccc4nnc(CCC(=O)N5CCN(C)CC5)n4n3)CC2)c1 | -2.01% (inactive) | – |
| O=C(c1cccs1)N1C[C@H](n2cc(C3CC3)nn2)[C@@H](O)C[C@@H]1c1ccccc1 | 0.263% (inactive) | – |
| CCCCOC(=O)CNc1nnc(SCC(=O)OCC)[nH]c1=O | – | 13.4 µM (active) |
| O=C(Nc1cccc2ccccc12)NC1CC1 | -14.1% (inactive) | – |
| CC(C)NC(=O)Nc1ccc2c(c1)C(=O)N([C@H](C)CO)C[C@H](C)[C@@H](CN(C)Cc1ccc(C(F)(F)F)cc1)OCCCC[C@@H](C)O2 | -16.7% (inactive) | – |
| Cc1ccc(S(=O)(=O)N2CCCCC2)cc1NC(=O)CCNC(=O)c1ccccc1Cl | -0.377% (inactive) | – |
| CCOC(=O)c1c(N)sc(C(C)=O)c1C | – | 21.2 µM (active) |
| O=C(C1Cc2ccccc2CN1C(=O)c1ccco1)N1CCN(c2ccccc2)CC1 (stereo not drawn) | -14.9% (inactive) | – |
| O=C(CCc1ccccc1)NNc1ccc(F)cc1 | -17.7% (inactive) | – |
